AMA1-RON2 inh: disrupts binding of P. falciparum AMA1 to RON2. AlphaScreen AMA1-biotinylated RON2 peptide binding. AID 720542. Potency, µM (doses to about 58.2 µM), hits mostly inhibitors. hit rate 0.2% among 360,000; further: nearly all actives have a fitted effect of over 45% in size
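AMA1 (3D7) with his tag at 25 nM final met compounds first, then biotinylated RON2 peptide at 25 nM; detection used donor plus acceptor beads, 10 µg/mL apiece, read by AlphaScreen after 30 min at room temperature.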
Pf growth 48h: inhibits P. falciparum growth in the first generation, 48 h; P. falciparum luciferase growth in erythrocytes, 48 h; Potency, µM (doses to about 28.7 µM), usual class: inhibitors; hit rate 5.9% among 310,000
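Here the parasites carry a stable luciferase gene and grow inside erythrocytes in Albumax-based RPMI medium with compound for one erythrocytic cycle. Activity is scored as loss of luminescent signal.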
SARS PLP yeast: SARS-CoV PLP inhibition in yeast; S. cerevisiae expressing SARS-CoV PLpro, growth rescue; Potency, µM (titrated, usually from 32.9 µM), hits mostly activators; AID 485353; hit rate 0.19% among 330,000; calls by dose curve; further: nearly all actives have a fitted effect of over 55% in size
Pf growth 96h: P. falciparum growth inhibition at 96 hour, primary screen for plastid delayed-death inhibitors; P. falciparum luciferase reporter growth, 96 h; Potency, µM (top dose mostly 28.7 µM), hits mostly inhibitors; hit rate 6.9% among 320,000; AID 504834
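Erythrocytes infected with luciferase-expressing P. falciparum were dispensed at 2% hematocrit and 0.05% parasitemia (final), then incubated with compounds 96 hours at 37 C in 5% CO2. Luminescence after detection reagent addition reported growth.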
Numbers stand for hits; i = inactive; ? = inconclusive; nt = no result shown; [ ] = dose if it differs, or a comment. A selection: hits, their analogues and other compounds. The true share with any hit is near 9.4%. Unless noted, the call rests on the fitted dose curve; in most records, active means well fitted curve in the direction sought with a large enough effect; inconclusive means small, poorly fitted or top-dose-only effect, or another doubt; inactive means no such curve, though single readings can be large; an effect the other way counts as inactive or inconclusive.

SMILES | AMA1-RON2 inh | Pf growth 48h | SARS PLP yeast | Pf growth 96h
CC1CCCN(C(=O)CN(c2ccccc2)S(=O)(=O)c2ccc(F)cc2)C1 (centres undefined) | i | ? | i | ?
CC(=O)Nc1ccc2c(c1)C(=O)N(c1cccc3ccccc13)C2=O | i | i | i | i
O=[N+]([O-])c1cc(-c2ccc(/C=N\n3cnnc3)o2)cc([N+](=O)[O-])c1 | i | 7.4µM | i | ?
O=C(NCc1ccco1)/C(=C\c1cccs1)NC(=O)c1ccco1 | i | i | i | 4.15µM
CCC(C)(C)NC(=O)C(c1ccc(F)cc1)N(Cc1ccco1)C(=O)c1snc(C(N)=O)c1N (centres undefined) | i | i | i | nt
CC1CCc2cc(F)ccc2N1C(=O)CSc1nnc2c(n1)[nH]c1ccccc12 (centres undefined) | i | 1.5µM | i | ?
COc1cc2nc(-c3ccccc3C)oc(=O)c2cc1OC | i | i | i | ?
O=C(Nc1ccc(F)c(F)c1)C1CCCN(S(=O)(=O)c2cnc[nH]2)C1 (centres undefined) | i | i | i | ?
Cc1ccc(C(=O)N2CCCC(C(=O)c3ccc(Oc4ccccc4)cc3)C2)cn1 (centres undefined) | i | i | i | 8.3µM
CSCCCNC(=S)N1CCN(S(=O)(=O)c2cccc(C(F)(F)F)c2)CC1 | i | 10µM | i | i
NC(N)=N/N=C/c1cn(-c2ccccc2)nc1-c1cccs1 | i | 2.6µM | i | 0.52µM
COC(=O)c1[nH]c2cccc(C)c2c1NC(=O)CN1CCN(c2ccccc2OC)CC1 | i | ? | i | i
O=S(=O)(Nc1ccc(O)cc1)c1cccc2cccnc12 | i | nt | i | i
O=C(O)C1Nc2c(O)cccc2C2C=CCC12 (centres undefined) | i | i | ? | 15µM
CCOc1c(Br)cc(C2CC(=O)Nc3cc(OC)c(OC)cc32)cc1OC (centres undefined) | i | ? | i | i
Cc1cccc(NC(=S)/N=C(\N)Nc2nc(C)c3cc(C)ccc3n2)c1 | i | ? | i | ?
COc1ccc(S(=O)(=O)NCc2cccnc2)cc1NC(=O)c1ccccc1 | i | i | i | i
C/C(=N\NC(=O)c1ccccc1OCCOc1ccccc1)c1ccccc1F | i | 12µM | i | ?
CN(C)c1ccc(/C=C2\SC(N3CCCCC3)=NC2=O)cc1 | i | i | i | 4.1µM
CCOc1ccc(NC(=O)c2cccc(-n3cnnn3)c2)cc1 | i | i | i | i
COc1ccc(/C=N/NC(=O)c2cccc(NC(=O)c3ccccc3Cl)c2)cc1 | i | i | i | i
CCOc1cc(/C=N/n2cnnc2)ccc1OC(=O)c1cccc([N+](=O)[O-])c1 | i | i | i | 3.3µM
O=C(Cc1ccccc1)NN=C1CCCC1 | i | nt | nt | nt
Cc1cc(C(=O)CSc2nc3ccccc3n2C)c(C)n1C | i | nt | i | i
COc1ccc(-c2cc(C(=O)N3CC(C)CC(C)C3)c3ccccc3n2)cc1 (centres undefined) | i | 2.94µM | i | 3.7µM
SMILES | AMA1-RON2 inh | Pf growth 48h | SARS PLP yeast | Pf growth 96h
CCCCOc1cccc(OCCCC)c1C(=O)Nc1cc(C)on1 | i | 2.08µM | i | i
CN(C)N=C1c2cc(S(=O)(=O)N(C)C)ccc2-c2ccc(S(=O)(=O)N(C)C)cc21 | i | 13µM | i | 12µM
COc1ccc(CC2(C)OC(c3ccc([N+](=O)[O-])cc3)=NN2C(C)=O)cc1 (centres undefined) | ? | 9.3µM | i | 9.3µM
COc1ccc(Nc2nc(N)nc(CN3CCC(C)CC3)n2)cc1 | i | i | i | i
O=C(Cn1c2[n+](c3ccccc31)CC(O)CS2)c1ccccc1 (centres undefined) | i | 2.08µM | i | i
O=C(CCCN1C(=O)/C(=C/c2ccccc2Cl)SC1=S)NNC(=O)c1ccncc1 | i | ? | i | ?
COc1cccc(NC(=O)c2ccc(CN3CCN(c4ccccc4)CC3)cc2)c1 | i | 11.7µM | i | i
COc1ccc(N(CC(=O)N2CCCCC2)S(=O)(=O)c2ccccc2)c(OC)c1 | i | ? | i | ?
COc1ccc(CCc2nc3ccccc3n2C(CCc2ccccc2)c2nc3ccccc3[nH]2)cc1 (centres undefined) | i | nt | nt | nt
O=C1CSc2ccc(S(=O)(=O)N3CCN(c4ccccc4F)CC3)cc2N1 | i | ? | i | 13.1µM
CN(C)S(=O)(=O)c1ccc(N2CCCC2)c(C(=O)Nc2nc(-c3cc(F)ccc3F)cs2)c1 | i | i | i | ?
CC(C)(C)c1nn(-c2ccccc2)c2[nH]c(=O)c(CNCc3ccc4c(c3)OCO4)cc12 | i | nt | i | 0.33µM
Cc1ccc(C)c2sc(NC(=O)c3ccc(N4CCCCC4)c([N+](=O)[O-])c3)nc12 | i | 2.62µM | i | ?
COc1ccc(COC(=O)C2=C(C)NC(=O)NC2c2ccc(OC)cc2)cc1 (centres undefined) | i | i | i | i
Cc1cccc(N(CC(=O)Nc2ccccc2F)S(C)(=O)=O)c1 | i | nt | i | 5.2µM
Cc1ccc(C)c(N/C(N)=N/c2nc(C)cc(C)n2)c1 | i | 12µM | i | ?
CCCCC1(C)OC(=O)C(=Cc2ccc(SC)cc2)C(=O)O1 (centres undefined) | i | i | i | i
CCCCCCn1c(N(CC)CC)nc2c1c(=O)[nH]c(=O)n2C | i | i | i | 1.85µM
OC1(Cc2cc(-c3ccccc3)no2)CCN(CCCc2ccccc2)CC1 | i | 6.6µM | i | 3.3µM
Cc1cc(=O)[nH]c(Nc2cccc(C(F)(F)F)c2)n1 | i | ? | i | 13.1µM
COc1ccc(-c2nnc(SCCC(=O)O)n2-c2ccccc2)cc1 | i | i | ? | nt
CON(C)S(=O)(=O)c1ccc2c(c1)N(Cc1ccc(C)cc1)C(=O)C1CCCN21 (centres undefined) | i | ? | i | 0.828µM
O=C(Nc1ccccc1)c1cc(S(=O)(=O)Nc2cccnc2)ccc1Cl | i | i | i | i
CCNc1nc(NCC)n2c(SCC(=O)Nc3cc(OC)ccc3OC)nnc2n1 | i | ? | i | 8.3µM
Cc1ccc(NC(=O)CN2C(=O)S/C(=C\c3cccn3-c3cccc(C(=O)O)c3)C2=O)c(C)c1 | i | i | i | i
SMILES | AMA1-RON2 inh | Pf growth 48h | SARS PLP yeast | Pf growth 96h
Cc1ncccc1C(=O)N1CCCC(CNC(=O)c2ccc(-c3ccccc3)cc2)C1 (centres undefined) | i | ? | i | i
O=C1OC2(O)C3C4C=CC(C4)C3C(=O)N2c2ccccc21 (centres undefined) | i | 2.33µM | i | i
N#C/C(=C\c1cc([N+](=O)[O-])c(N2CCOCC2)cc1N1CCOCC1)c1nc2ccccc2[nH]1 | i | ? | i | 12µM
N#Cc1ccccc1Cn1c(=O)n(Cc2ccc(C(=O)NCc3ccco3)cc2)c(=O)c2ccccc21 | i | 2.9µM | i | i
COc1cccc(-c2cc(C(=O)N3CCN(C(c4ccccc4)c4ccccc4)CC3)no2)c1 | i | 8.28µM | i | 1.47µM
CN(C)S(=O)(=O)c1ccc2c(c1)C(=NO)c1cc(S(=O)(=O)N(C)C)ccc1-2 | i | i | i | 2.6µM
COc1ccccc1C(=O)C1CCCN(C(=O)CSc2ccccn2)C1 (centres undefined) | i | i | i | 10µM
Cc1ccc(S(=O)(=O)N2CCC(C(=O)NCCN3CCCCCC3)CC2)cc1 | i | 12µM | i | i
CCOc1cccc2sc(NC(=O)c3ccc(Br)s3)nc12 | i | nt | i | 7.4µM
Clc1ccc(-c2nnc(-c3cccnc3)o2)cc1 | i | i | i | ?

High-throughput results: PubChem, National Center for Advancing Translational Sciences (NCATS)
